# Measured values published in the supplement of paper PMC9262897, “Low-cost anti-mycobacterial drug discovery using engineered E. coli” (Nature Communications, 2022).
# Structures can show the parent of a compound that is named as a salt. ± gives the standard deviation of the averaged measurements.
# Experiments:
# Assay in all cases: growth (OD600 after 10 h); higher = more growth (less inhibition)
# [1] = test system: E. coli TESEC Alr+ wild-type control; settings: compound 0.1 mM; raw OD600 reference: median of DMSO wells 0.241, cell-free background 0.041
# Description: (§1)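 TESEC Mtb Alr E. coli, or the Alr+ wild-type control, in 384-well plates with Prestwick library compounds at 0.1 mM and 1% DMSO, across arabinose induction levels of 1E3 to 1E7 nM. Growth is read as OD600 after 10 h at 37 °C in triplicate biological replicates.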
# [2] = test system: E. coli TESEC Mtb Alr; settings: compound 0.1 mM
# Description: as §1
# [3] = test system: E. coli TESEC Mtb Asd; settings: compound 0.1 mM
# Description: (§2)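 TESEC E. coli strains in which the native enzyme is deleted and replaced by arabinose-inducible Mtb Asd, DapB, CysH or TrpD, each grown in its selective medium. Strains were screened against the Prestwick library at 0.1 mM and 1% DMSO in 384-well format at low and high arabinose induction. Growth is read as OD600 after 10 h in triplicate.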
# [4] = test system: E. coli TESEC Alr+ wild-type control; settings: compound 0.1 mM; raw OD600 reference: median of DMSO wells 0.49, cell-free background 0.052
# Description: (§3)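 TESEC Mtb Alr E. coli (ΔaraC ΔtolC ΔentC Δalr ΔdadX, arabinose-inducible Mtb Alr) or the Alr+ wild-type control strain, grown in defined M9-fructose medium without D-alanine in 96-well plates with Prestwick library compounds at 0.1 mM and 1% DMSO. Low Alr induction is 0.1 µM arabinose and high induction is 10 mM arabinose.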
# [5] = test system: E. coli TESEC Mtb Alr; settings: compound 0.1 mM; remark: listed apart in the source
# Description: as §3
# [6] = test system: E. coli TESEC Mtb DapB; settings: compound 0.1 mM
# Description: as §2
# [7] = arabinose 1000 nM, raw OD600 reference: median of DMSO wells 0.294, cell-free background 0.041
# [8] = arabinose 10000 nM, raw OD600 reference: median of DMSO wells 0.264, cell-free background 0.041
# [9] = arabinose 100000 nM, raw OD600 reference: median of DMSO wells 0.201, cell-free background 0.041
# [10] = arabinose 1000000 nM, raw OD600 reference: median of DMSO wells 0.193, cell-free background 0.041
# [11] = arabinose 10000000 nM, raw OD600 reference: median of DMSO wells 0.146, cell-free background 0.041
# [12] = arabinose induction (level): High, raw OD600 reference: median of DMSO wells 0.331, cell-free background 0.041
# [13] = arabinose induction (level): Low, raw OD600 reference: median of DMSO wells 0.417, cell-free background 0.041
# [14] = arabinose 100 nM, raw OD600 reference: median of DMSO wells 0.413, cell-free background 0.052
# [15] = arabinose 10000000 nM, raw OD600 reference: median of DMSO wells […], cell-free background 0.052
# [16] = arabinose induction (level): High, raw OD600 reference: median of DMSO wells […], cell-free background 0.041
# [17] = arabinose induction (level): Low, raw OD600 reference: median of DMSO wells 0.227, cell-free background 0.041
SMILES,growth [1],"growth [2, 7]","growth [2, 8]","growth [2, 9]","growth [2, 10]","growth [2, 11]","growth [3, 12]","growth [3, 13]",growth [4],"growth [5, 14]","growth [5, 15]","growth [6, 16]","growth [6, 17]"
CC(=O)NC[C@H]1CN(c2ccc(N3CCOCC3)c(F)c2)C(=O)O1 [Linezolid],0.047 ± 0.0002,0.0465 ± 0.0021,0.0406 ± 0.00046,0.0473 ± 0.0018,0.0402 ± 0.00055,0.0474 ± 0.0016,0.072 ± 0.0052,0.0786 ± 0.0075,0.0669 ± 0.00098,0.135 ± 0.055,0.0531 ± 0.0013,–,–
CS(=O)(=O)c1ccc(C2=C(c3ccccc3)C(=O)OC2)cc1 [Rofecoxib],0.182 ± 0.012,0.2483 ± 0.0006,0.242 ± 0.019,0.184 ± 0.037,0.151 ± 0.008,0.144 ± 0.011,0.336 ± 0.1,0.362 ± 0.097,0.455 ± 0.041,0.409 ± 0.015,0.302 ± 0.041,–,–
O=C(O)CN(CCN(CC(=O)O)CC(=O)O)CCN(CC(=O)O)CC(=O)O [Pentetic acid],0.049 ± 0.00062,0.0429 ± 0.00085,0.03913 ± 0.00012,0.04467 ± 5.8e-05,0.0427 ± 0.00091,0.0607 ± 0.00086,0.115 ± 0.02,0.0868 ± 0.024,–,0.0559 ± 0.0086,0.061 ± 0.001,0.0936 ± 0.0035,0.0709 ± 0.0042
Nc1ccc(S(N)(=O)=O)cc1 [Sulfanilamide],0.249 ± 0.008,0.302 ± 0.011,0.2715 ± 0.0023,0.248 ± 0.014,0.205 ± 0.0051,0.142 ± 0.0052,0.318 ± 0.027,0.446 ± 0.0081,0.507 ± 0.044,0.388 ± 0.033,0.386 ± 0.0053,–,–
CC(N)CCCC(C)(C)O (centres undefined) [Heptaminol hydrochloride],0.252 ± 0.0036,0.285 ± 0.011,0.26 ± 0.013,0.204 ± 0.04,0.1796 ± 0.0016,0.141 ± 0.0064,0.357 ± 0.015,0.442 ± 0.022,–,0.407 ± 0.011,0.36 ± 0.0092,0.188 ± 0.0059,0.195 ± 0.02
Brc1c(NC2=NCCN2)ccc2nccnc12 [Brimondine L-Tartrate],0.209 ± 0.0033,0.2878 ± 0.0023,0.26 ± 0.0099,0.187 ± 0.016,0.172 ± 0.011,0.152 ± 0.0034,0.271 ± 0.038,0.368 ± 0.061,0.46 ± 0.032,0.416 ± 0.015,0.343 ± 0.004,–,–
CO/N=C(\C(=O)N[C@@H]1C(=O)N2C(C(=O)O)=C(COC(C)=O)CS[C@H]12)c1csc(N)n1 [Cefotaxime sodium salt],0.0395 ± 0.00046,0.0388 ± 0.0013,0.0398 ± 0.00026,0.0388 ± 0.0013,0.04017 ± 0.00038,0.04007 ± 0.0004,0.0625 ± 0.0074,0.0606 ± 0.002,0.0462 ± 0.0019,0.0466 ± 0.0015,0.0529 ± 0.0023,–,–
C=C1c2cccc(O)c2C(O)=C2C(=O)[C@]3(O)C(O)=C(C(N)=O)C(=O)[C@@H](N(C)C)[C@@H]3[C@@H](O)[C@H]12 [Methacycline hydrochloride],0.0468 ± 0.0013,0.0453 ± 0.00098,0.0468 ± 0.0019,0.0492 ± 0.0052,0.0489 ± 0.0047,0.0481 ± 0.0026,0.05743 ± 0.00057,0.0548 ± 0.0016,0.0598 ± 0.0011,0.0587 ± 0.0009,0.066 ± 0.0023,–,–
CCn1cc(C(=O)O)c(=O)c2cnc(N3CCNCC3)nc21 [Pipemidic acid],0.116 ± 0.0069,0.0801 ± 0.033,0.063 ± 0.0022,0.117 ± 0.0072,0.0845 ± 0.028,0.147 ± 0.0057,0.157 ± 0.019,0.149 ± 0.014,0.158 ± 0.008,0.156 ± 0.021,0.082 ± 0.0092,–,–
C[C@H](CCC(=O)O)[C@H]1CC[C@H]2[C@@H]3CC[C@@H]4C[C@H](O)CC[C@]4(C)[C@H]3CC[C@]12C [Lithocholic acid],0.255 ± 0.011,0.312 ± 0.011,0.266 ± 0.0075,0.207 ± 0.012,0.169 ± 0.0078,0.173 ± 0.0071,0.462 ± 0.008,0.404 ± 0.022,0.386 ± 0.047,0.325 ± 0.037,0.3 ± 0.017,–,–
C[C@H](CCC(=O)O)[C@H]1CC[C@H]2[C@@H]3[C@@H](O)C[C@@H]4C[C@H](O)CC[C@]4(C)[C@H]3CC[C@]12C [Urosiol],0.2 ± 0.0037,0.279 ± 0.0063,0.188 ± 0.0089,0.188 ± 0.0055,0.1123 ± 0.00023,0.14 ± 0.0032,0.3936 ± 0.0024,0.363 ± 0.018,0.406 ± 0.011,0.399 ± 0.0058,0.182 ± 0.019,–,–
COc1ccc(CN(CCN(C)C)c2ccccn2)cc1 [Pyrilamine maleate],0.2136 ± 0.002,0.269 ± 0.018,0.263 ± 0.0074,0.179 ± 0.008,0.154 ± 0.0054,0.135 ± 0.0052,0.206 ± 0.052,0.426 ± 0.034,0.528 ± 0.077,0.3958 ± 0.0033,0.321 ± 0.015,–,–
O=C(Cn1ccnc1[N+](=O)[O-])NCCO [Etanidazole],0.2444 ± 0.00084,0.306 ± 0.015,0.258 ± 0.0028,0.213 ± 0.0053,0.178 ± 0.0091,0.138 ± 0.0056,0.318 ± 0.027,0.423 ± 0.0082,0.471 ± 0.019,0.406 ± 0.012,0.358 ± 0.016,–,–
Cc1ncc([N+](=O)[O-])n1CC(C)O (centres undefined) [Secnidazole],0.2401 ± 0.001,0.304 ± 0.012,0.272 ± 0.015,0.201 ± 0.0071,0.188 ± 0.0085,0.137 ± 0.0015,0.369 ± 0.026,0.466 ± 0.031,0.4475 ± 0.003,0.4049 ± 0.0029,0.327 ± 0.0064,–,–
OC(CCCN1CCCCC1)(c1ccccc1)c1ccccc1 [Diphenidol hydrochloride],0.227 ± 0.0039,0.278 ± 0.0057,0.257 ± 0.0075,0.2 ± 0.02,0.162 ± 0.0026,0.137 ± 0.0047,0.262 ± 0.012,0.488 ± 0.018,0.48 ± 0.034,0.407 ± 0.008,0.345 ± 0.0049,–,–
CCCOc1ccc(C(=O)OCCN(CC)CC)cc1N [Proparacaine hydrochloride],0.228 ± 0.0033,0.308 ± 0.017,0.268 ± 0.013,0.196 ± 0.0096,0.17 ± 0.0027,0.153 ± 0.0029,0.46 ± 0.0053,0.426 ± 0.025,0.469 ± 0.043,0.408 ± 0.017,0.354 ± 0.024,–,–
CC(=O)[C@@]1(O)CC[C@H]2[C@@H]3C[C@H](C)C4=CC(=O)C=C[C@]4(C)[C@@]3(F)[C@@H](O)C[C@@]21C [Fluorometholone],0.235 ± 0.021,0.308 ± 0.011,0.248 ± 0.011,0.2 ± 0.018,0.13 ± 0.007,0.153 ± 0.0031,0.457 ± 0.013,0.428 ± 0.019,0.447 ± 0.013,0.423 ± 0.007,0.334 ± 0.049,–,–
